# Hits are enriched below; roughly 5.7% of the tested compounds scored in any of these assays.
# S2 tox: viability counter-screen for ATXN expression inhibitors. Potency, µM (top dose mostly 56.7 µM), actives largely listed as cytotoxic. 400,000 compounds, 0.49% hits. S2 cells (HEK-293 line with an ATXN2-luciferase reporter) viability, CellTiter-Fluor protease fluorescence, 24 h; further: nearly all actives have a fitted effect of over 40% in size
# TGFb inhibitor: blocks TGF-b signaling | 410,000 compounds, 1.2% hits | HepG2 CAGA-GFP TGF-b/SMAD3 reporter, GFP fluorescence, 18 h; TGF-beta stimulated, 500 pg/mL final | Potency, µM (top dose mostly 46.1 µM), hits mostly inhibitors | AID 588855; further: nearly all actives have a fitted effect of over 65% in size
#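 Inhibition of TGF-beta-driven CAGA-GFP reporter expression in HEPG2 cells is measured by cellular GFP fluorescence after 18 h stimulation with 500 pg/mL recombinant TGF-beta in 1% FBS medium at 37 degrees C.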
# IL1B secr inh: inhibitors of inflammasome signaling (IL-1 beta secretion); THP-1 LPS/ATP IL-1B secretion, AlphaLISA, 16 h; hits give low values; 360,000 compounds, 4.7% hits; AID 743279; activity change, % at 57.5 µM; in the data active means activity change below about -50%; inconclusive means mostly about -30% to -49%
#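 Secreted IL-1B measured by AlphaLISA bead assay after 16 h compound exposure of THP-1 cells; compounds (final up to 57.5 uM) added 1 h before LPS (250 ng/mL) and ATP (1.25 mM) stimulation; lower signal means less secretion.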
# ATXN2 expr inh: reduces ATXN2 reporter expression in HEK-293 cells. Potency, µM (doses to about 57 µM), hits mostly inhibitors. 360,000 compounds, 0.72% hits. AID 1745845. HEK-293 ATXN2-luciferase reporter, luminescence, 24 h; further: nearly all actives have a fitted effect of over 55% in size
#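 qHTS (up to 57 uM final) was run with 24 h compound exposure of reporter cells at 37 °C. Each well was multiplexed: SteadyGlo luminescence measured ATXN2-luciferase expression after a fluorogenic Gly-Phe-AFC viability readout (25 uM final).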
# HepG2 viability: HepG2 cytotoxicity, counter-screen for TGF-b inhibitors. Potency, µM (top dose mostly 46.1 µM), hits mostly cytotoxic. HepG2 CAGA-GFP viability, ATP luminescence, 18 h. 410,000 compounds, 0.76% hits. AID 588856
#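 CellTiter-Glo luminescence gave cytotoxicity after 18 hours at 37 degrees C. The cells were HepG2 CAGA-GFP in 1% FBS DMEM, stimulated with 500 pg/mL TGF-beta after compound addition. %Activity was normalised to no-cell wells (complete cell-killing) and DMSO (no toxicity), and curves were fitted and classified.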
# Numbers stand for hits; - = inactive; ? = inconclusive; . = not tested or not shown; ! = a repeat was not active; [ ] = remark or other dose. Unless noted, the call rests on the fitted dose curve; in most records, active means well fitted curve in the direction sought with a large enough effect; inconclusive means small, poorly fitted or top-dose-only effect, or another doubt; inactive means no such curve, though single readings can be large; an effect the other way counts as inactive or inconclusive.
SMILES,S2 tox,TGFb inhibitor,IL1B secr inh,ATXN2 expr inh,HepG2 viability
COc1cc(C)nc(NCc2ccccc2)n1,-,-,-,?,-
Cc1cc(C2=CC(=O)C[C@H](c3ccc4c(c3)OCO4)C2)ccc1F,-,?,-51.0,-,-
CCc1nc2ccc(C(=O)N(C)CC(=O)Nc3ccc(Cl)c(C(F)(F)F)c3)cc2nc1CC,-,?,-57,-,-
CC12CCC(C(=O)Nc3ccc(SC(F)F)cc3)(CC1=O)C2(C)C (stereo not drawn),-,-,-80.7,-,-
CC(C)N1CCC(N2CCN(CCCc3ccccc3)CC2CCO)CC1 (stereo not drawn),-,-,-,-,3.2µM
CC(C)CN(CCNC(=O)CCN1N=C(c2ccccc2)CCC1=O)CC(C)C,.,-,.,.,-
COc1ccc2oc(-c3ccc(C)c(NC(=O)c4ccc5c(c4)OCCO5)c3)nc2c1,?,-,.,-,-
COC1=C(N)C(=O)c2nc(-c3nc(C(=O)O)c(C)c(-c4ccc(OC)c(OC)c4O)c3N)ccc2C1=O,2.2µM,0.28µM,-106,-,-
COc1cc(Cl)c(NS(=O)(=O)c2ccc(-c3coc(C)n3)cc2)c(OC)c1,-,-,.,-,-
O=C(NCc1ccco1)/C(=C\c1cccs1)NC(=O)c1ccsc1,-,-,-,-,-
Cc1ccc(-n2c(SCC(N)=O)nc3c(oc4ccccc43)c2=O)cc1C,-,?,.,-,-
CC(=O)Nc1ccc(NC(=O)CCc2c(C)nc3c(c(C)nn3-c3ccc(C)cc3)c2C)cc1,.,.,.,.,-
O=C(NCC1CCCCC1)c1ccc(=O)[nH]c1,-,-,-,-,-
Cc1[nH]c2ccccc2c1/C=C/c1c(C)[nH]c2ccccc12,.,6.31µM,.,.,-
Cc1cc2c(NC(=O)Nc3ccc(C(F)(F)F)cc3)cccc2nn1,-,-,-55,-,-
O=C(Cn1c(=O)n2nc(-c3cccc(F)c3)nc2c2ccccc21)N1CCN(c2ccccc2F)CC1,-,-,.,-,-
CC1CCc2c(sc(NC(=O)CSc3nc(N)cc(=O)[nH]3)c2C(N)=O)C1 (stereo not drawn),-,-,-54,?,-
COc1ccc(/C=N/NC(=O)c2nc(-c3ccccc3)cc(-c3ccccc3)n2)cc1O,-,?,-82,-,-
CCNc1nc(NCC)n2c(SC(C(=O)Nc3cc(C)ccc3OC)c3ccccc3)nnc2n1 (stereo not drawn),-,-,-104,-,-
CCOC(=O)c1ccc(NC(=O)CSc2cn(CC(=O)N3CCCC3)c3ccccc23)cc1,.,?,.,.,-
CC(=O)c1sc(NC(C)c2ccccc2)nc1C (stereo not drawn),-,-,-,-,-
O=C(NC1CCCCC1)N1CCN(C2CCCCC2)CC1,-,-,-,-,-
Cc1c(Cl)cccc1N1CCn2c1nc1c2c(=O)n(CC(=O)O)c(=O)n1C,-,-,.,-,-
Cc1ccc(C#CC[N+]2(CC#Cc3ccc(C)cc3)CCCCC2)cc1,?,20µM,-86,?,-
COC(=O)C1=C(C)N(Cc2ccccc2)C(=O)N[C@H]1c1ccc(Br)cc1,-,-,-54,-,-
SMILES,S2 tox,TGFb inhibitor,IL1B secr inh,ATXN2 expr inh,HepG2 viability
CCOC(=O)c1sc2nc(CSc3ccccc3)nc(N3CCC(C(N)=O)CC3)c2c1C,?,?,-116.4,?,-
CCOc1ccc(CNC(=O)CCCn2c(=O)c3cccn3c3ccc(F)cc32)cc1,.,-,.,.,-
CN(C)c1ccc(/C=C/c2cc(/C=C/c3ccc(N(C)C)cc3)c3ccccc3n2)cc1,.,-,.,.,-
CC12C=CC(=O)C=C1CCC1C2C(O)CC2(C)C1CCC2(O)C(=O)CO (stereo not drawn),-,-,-59.8,-,-
Cc1cccc(NC(=S)NC2CCN(Cc3ccccc3)CC2)c1C,-,-,-,-,-
COc1cccc(NC(=O)CSc2nc(=O)n(Cc3cccnc3)c3c2CCC3)c1,-,-,.,-,-
Cc1ccc(C)c(NC(=O)C2CCN(c3cc(C)nc4c(-c5ccc(Cl)cc5)c(C)nn34)CC2)c1,?,-,.,-,-
CCOc1ccc(OCC)c(NC(=O)CCC(=O)N2CCOc3ccccc32)c1,-,-,.,-,-
C[n+]1ccc(/C=C/c2ccc(C=S)cc2)c2ccccc21,.,-,.,.,-
C=CCNc1nc(Cl)nc(Nc2ccc(OC)cc2OC)n1,-,-,-,-,-
CN(C)CCCC1Sc2ccccc2Sc2ccccc21 (stereo not drawn),?,?,-66.1,-,-
COc1ccc2nc(NC(=O)c3ccccc3[N+](=O)[O-])sc2c1,?,-,-,-,-
CCOC(=O)c1c(S(=O)(=O)N2CCCC(C(=O)Nc3cccc(C#N)c3)C2)c(C)n(C)c1C (stereo not drawn),-,-,.,-,-
Cc1nc2cc(NC(=O)[C@@H]3C[C@@H](Sc4ccccn4)CN3Cc3ccc4c(c3)OCCO4)ccc2s1,-,.,.,.,.
O=S(=O)(c1ccc(Cl)cc1)N1CCN(c2nc(-c3ccc(F)cc3)nc3cc(Cl)ccc23)CC1,.,-,.,.,-
O=C(Cc1ccc(F)cc1)N1CCC(CC2CC(c3ccc(Cl)cc3)=NO2)(C(=O)NCC2CCCCC2)CC1 (stereo not drawn),?,-,-55,?,-
CC(CCc1ccccc1)NC(=O)c1cccc(F)c1 (stereo not drawn),-,11.2µM,-,-,-
O=C(N/N=C/c1ccccc1O)c1ccncc1,?,-,-,3.5µM!,-
COc1ccccc1NC(=O)c1cc2c(CO)cnc(C)c2oc1=Nc1cccc(C(N)=O)c1,14µM,-,-,.,-
C=C1CC2(CC(c3ccccc3)OC(c3ccccc3)C2)OC1=O (stereo not drawn),.,?,-115,?,11µM
CCOc1ccc(NC(=O)CN(C)C(=O)c2ccc3nc(CC)c(CC)nc3c2)cc1OCC,-,-,-,-,-
COc1cc(C)c(CN2CCOc3ccc(C(O)c4cccnc4)cc3C2)cc1C (stereo not drawn),-,.,.,.,.
CC(=NNc1ccc2ccccc2n1)c1ccccc1O,?,?,-59,?,-
CN(C)c1ccc(/C=C2\c3ccccc3C(=O)N2c2ccccc2)cn1,?,-,-,-,-
N#C/C(N=Nc1ccccc1O)=N\Nc1ccccc1O,15.8µM,?,?,?,-
SMILES,S2 tox,TGFb inhibitor,IL1B secr inh,ATXN2 expr inh,HepG2 viability
O=C(NCCCN1CCOCC1)c1ccc2c(c1)N(Cc1c(F)cccc1Cl)C(=O)c1ccccc1S2,?,?,-52.3,.,-
Cc1cccc2c(/C=C/c3ccc(N(C)C)cc3)ccnc12,.,-,.,.,-
COc1ccc(C2CC(c3ccccc3)=NN2C(=O)c2ccc(F)cc2)cc1 (stereo not drawn),-,?,-64,-,-
CC(C=CC1=C(C)CCCC1(C)C)=CC=CC(C)=CC(=O)O,.,.,.,-,.
COc1cc(CNc2ccc3[nH]c(=O)[nH]c3c2)cc(Br)c1OCc1ccccc1F,-,-,-60,?,-
COc1cccc(NC(=O)Nc2ccc(C(C)(C)C)cc2)c1,?,?,-66,-,-

# Screening results (PubChem BioAssay)
